TNFa cytotox = cytotoxicity in TNFa-stimulated HUVEC, primary screen, cytotoxicity control for VCAM1 expression modulator project, imaging, Hoechst nuclei count; AID 848, 2007; cell count reduction, % at 2 µM; HUVEC TNFalpha-stimulated, Hoechst cell count; 0.17% of 93,000 active;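 active = cell count reduction exceeding the screen mean by over 5 SD, scaled to untreated wells per plate, cut at about 78% in these data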;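 also: cells counted after 24 h of TNF alpha exposure following the 1 h pretreatment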
VCAM1 TNFa inh = inhibitors of TNFa-induced VCAM1 expression, primary screen, imaging, HUVEC, TNFa stimulus, immunofluorescence; HUVEC TNFa-induced VCAM-1 immunofluorescence, high-content imaging; inhibition, % at 2 µM; 0.48% of 95,000 active;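 active = inhibition above the batch mean plus 3 SD, with images confirmed as a hit by eye, cut at about 37% in these data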;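 also: 0% = TNF-stimulated DMSO wells and 100% = unstimulated control wells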
S1P2 antag = human S1P2 receptor antagonists, primary screen, cell-based; cell-based S1P2 antagonist assay, inhibition at 5 uM; inhibition, % at 5 µM; 0.21% of 97,000 active; AID 736, 2007; in the data active = inhibition above about 45%;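 also: CRE beta-lactamase reporter cells expressing human S1P2 stimulated with S1P; 0% = agonist at EC80 alone and 100% = agonist plus reference antagonist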
Target sequence (O95136 whole entry, looked up): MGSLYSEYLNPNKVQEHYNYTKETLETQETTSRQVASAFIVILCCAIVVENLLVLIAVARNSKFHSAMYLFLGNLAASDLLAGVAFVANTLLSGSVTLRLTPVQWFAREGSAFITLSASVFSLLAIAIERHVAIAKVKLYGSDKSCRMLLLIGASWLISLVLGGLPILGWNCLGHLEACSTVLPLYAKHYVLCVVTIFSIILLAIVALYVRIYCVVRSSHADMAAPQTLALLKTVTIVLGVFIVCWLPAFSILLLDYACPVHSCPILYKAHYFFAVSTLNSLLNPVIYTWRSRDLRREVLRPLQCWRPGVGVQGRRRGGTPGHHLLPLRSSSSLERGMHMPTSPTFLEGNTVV
E-sel TNF inh = E-selectin induction blockers in HUVEC – imaging, immunofluorescence, high content, primary screen | HUVEC TNFa-induced E-selectin immunofluorescence | inhibition, % at 2 µM | 0.71% of 120,000 active;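 active = inhibition above the batch mean plus 3 SD, and confirmed as a hit on visual image review, cut at about 43% in these data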;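 also: 0% = TNF-stimulated DMSO wells and 100% = unstimulated control wells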
S1P2 agonist = S1P2 receptor agonists, primary screen, cell-based. Sphingosine 1-phosphate receptor 2 (Homo sapiens), O95136. S1P2-expressing cell line, agonist reporter read-out. 0.46% of 97,000 active. activation, % at 4.5 µM; in the data active = activation above about 16%;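 also: 0% = vehicle low control and 100% = maximal reference agonist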
cytoskel mod = modifiers of F-actin cytoskeleton organization, primary screen, imaging, HUVEC, phalloidin staining, high-content imaging; HUVEC TNFa F-actin phalloidin imaging; inhibition, % at 2 µM; 0.18% of 91,000 active;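 active = inhibition above the batch mean plus 3 SD and confirmed as a hit by visual image inspection, cut at about 30% in these data, passing the limit was not always enough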
* hit, by the source's call; . = no result given. The list is not random: actives were taken first. Their share in the collection is about 1.6%.

SMILES	TNFa cytotox	VCAM1 TNFa inh	S1P2 antag	E-sel TNF inh	S1P2 agonist	cytoskel mod
O=C1CC(/C=C/c2ccncc2)=Nc2ccccc2N1	.	.	.	5	.	.
COc1ccc2c(=O)c(-c3cnn(-c4ccccc4)c3)c(C)oc2c1	-6	3	-7	-40	-2	-16
CCOc1ccccc1N1CCN(C(=O)c2cccc(-c3ccc(O)cc3)c2)CC1	-1	44*	-7	2	-2	23
CCN(C(=O)COC(=O)c1cc(C)n(-c2ccc(F)cc2)c1C)C1CCS(=O)(=O)C1 (stereo unspecified)	4	3	-3	100*	-7	-11
COC(=O)c1cc2c(s1)CS(=O)C2 (stereo unspecified)	.	.	0	96*	-9	.
CC(C)Nc1cc(N2CCCC2)ccc1[N+](=O)[O-]	-9	2	-5	-54	-5	2
COc1ccc(Nc2cc(C(=O)NCCCN3CCN(C)CC3)c3ccccc3n2)cc1OC	.	.	15	2	-9	.
Cc1c(C(=O)Nc2ccc(OC(F)(F)F)cc2)sc2nc3n(c(=O)c12)CCC3	-12	-4	58*	-1	-4	-6
Cc1ccc2[nH]c(=O)c(CN(C(=O)c3cccs3)c3ccccc3)cc2c1	.	.	.	-2	.	.
CC(=O)C1=C(C)NC(SCc2cccc3ccccc23)=C(C#N)C1c1ccco1 (stereo unspecified)	.	.	.	67*	.	.
CN(CCC#N)C(=O)COC(=O)c1ccc(Cl)c(S(N)(=O)=O)c1	8	4	16	-1	-2	0
C[n+]1ccc(/C=C/c2ccc(Br)cc2)cc1	18	44*	16	16	-6	.
Nc1ccc2c(c1)N1CCN=C1S2	-19	11	-10	73*	-2	0
CN(c1ccccc1C(=O)N1CCN(c2ccccc2)CC1)S(C)(=O)=O	4	-8	-16	7	-7	-1
COc1ccc(/C(O)=C2\C(=O)C(=O)N(CCN3CCOCC3)C2c2ccccc2OC)cc1 (stereo unspecified)	.	.	.	42	.	.
COc1ccc(OC)c(-c2cc(C(=O)Nc3c(C)nn(Cc4ccccc4C)c3C)no2)c1	6	-5	-4	.	3	15
CCc1cccc(NC(=O)c2ccc(NS(=O)(=O)c3c(C)noc3C)cc2)c1	-11	8	-7	1	-1	16
COc1ccc(C2SCC(C(=O)NCc3ccc(F)cc3)N2C(C)=O)cc1 (stereo unspecified)	-46	10	-14	-3	22*	16
Cc1cc(=O)oc2cc(OCc3nnc(-c4ccccc4Br)o3)ccc12	8	-4	-4	-7	-5	-26
Cc1ccc(CNC(=O)C2CCN(S(=O)(=O)c3c(C)noc3/C=C/c3ccco3)CC2)cc1	42	-14	30	57*	-5	-14
COc1cc(/C=N/Nc2snc(SC)c2C#N)ccc1O	-14	43*	4	.	-1	5
CCOC(=O)N1CCC(NC(=O)C2CCCN(Cc3nc(-c4cccc(Cl)c4)oc3C)C2)CC1 (stereo unspecified)	-26	4	61*	-34	-2	-9
CCCC1(c2ccccc2)NC(=O)N(CCN2C(=O)c3ccccc3C2=O)C1=O (stereo unspecified)	-14	-1	2	-20	-10	32
O=C1N/C(=N\N=C\c2cccnc2)SC1Cc1ccc(SC(F)F)cc1 (stereo unspecified)	-1	-1	-16	7	31*	-15
Cn1c(SCc2ccccc2)nnc1-c1ccncc1	-11	-10	23	.	-4	20
SMILES	TNFa cytotox	VCAM1 TNFa inh	S1P2 antag	E-sel TNF inh	S1P2 agonist	cytoskel mod
O=C(O)c1ccccc1C(=O)N1CCN(c2cccc(Cl)c2)CC1	-21	7	-9	11	-1	10
Cc1cc(NC(=O)CSc2nc(-c3ccco3)cc(C(F)(F)F)n2)no1	46	53*	-11	-2	1	-10
CN(C)c1nc(N)nc(CSc2n[nH]c(-c3ccccc3)n2)n1	-15	16	-30	-29	31*	0
COc1ccc(CCNC(=O)C(=O)NCc2ccc(C)cc2)cc1OC	-5	6	18	50*	-6	-7
CCN(CC(=O)Nc1ccc(C(C)=O)cc1)CC(=O)Nc1cccc(OC)c1	.	.	.	-14	.	.
COC(=O)c1ccccc1NS(=O)(=O)c1ccc2c3c(cccc13)C(=O)N2	11	-19	19	74*	-7	-6
CSC1=C(C#N)C(c2ccccc2Cl)C(C(C)=O)=C(C)N1 (stereo unspecified)	-5	-1	6	37	-2	10
CCOc1cc(/C=C2/C(=O)N(c3ccccc3)N=C2C)ccc1OC(=O)c1ccco1	13	44*	-10	57	-3	-12
CCc1cccc(CC)c1NC(=O)COC(=O)c1cccc(-c2ccc(OC(C)=O)cc2)c1	.	.	.	74*	.	.
CCC(C)NC(=O)c1ccccc1C(=O)NC(C)CC (stereo unspecified)	-6	-5	58*	22	-1	-14
O=C(COc1ccc(-c2nnco2)cc1)NCc1ccccc1Cl	.	.	.	77*	.	.
Oc1ccccc1-c1n[nH]c(=S)n1Cc1ccco1	-4	-16	-1	-2	-4	-12
CCOC(=O)Cc1csc(SC(C)C(=O)Nc2ccc(NC(C)=O)cc2)n1 (stereo unspecified)	-13	-6	-8	4	-4	11
O=C(O)c1cccc(S(=O)(=O)Nc2ccccc2Cl)c1	-11	95*	5	29	-2	1
CCOc1ccc(S(=O)(=O)N(C)c2ccc(OCC(=O)Nc3nc(-c4cc(OC)ccc4OC)cs3)cc2)cc1	.	.	.	8	.	.
CN(C)c1ccc([C@@H]2[C@@H]([N+](=O)[O-])[C@H]3C=Cc4ccccc4N3[C@H]2C(=O)c2ccc(Cl)cc2)cc1	.	.	.	-17	.	.
O=C(N/N=C/c1ccc(O)cc1)Nc1cccc2nsnc12	.	.	.	14	.	.
Cn1c2c(c(=O)n(C)c1=O)C1(C(=O)Nc3ccccc31)C(C#N)=C(N)O2 (stereo unspecified)	-3	24	-5	.	-5	-30
Cc1ccc(Nc2nc(-c3c(C)nc4ccccn34)cs2)cc1	75	93*	23	1	-4	-70
COCCNC(=O)c1ccc(N(C)S(=O)(=O)c2ccc(OC)c(OC)c2)cc1	-10	-39	-38	100*	-1	-2
Cn1c(N)c(C(=O)COC(=O)CN2C(=O)c3ccccc3C2=O)c(=O)n(C)c1=O	.	.	.	68*	.	.
COc1cc(CNCc2ccco2)ccc1OCc1ccccc1	-6	-5	12	57*	-3	46*
Cc1nc(S(=O)(=O)N(C)Cc2ccccc2)c(C#N)c(C)c1Cl	92*	78*	20	-7	-3	-48
COc1ccccc1NS(=O)(=O)c1ccc(NC(C)=O)cc1	3	-7	-21	17	-4	-12
CCN1C(=O)c2cccc3c(S(=O)(=O)NCc4ccccn4)ccc1c23	-14	-5	5	14	-4	31*
COc1cccc(C(=O)COc2cccc(NC(=O)c3cccc([N+](=O)[O-])c3)c2)c1	66	49*	6	19	-1	4
CCN(CCNC(=O)c1cc(C)nn1-c1ccccc1)c1ccccc1	.	.	.	-25	.	.
Cc1cc(NC(=O)c2c([N+](=O)[O-])cnn2C)no1	19	-15	20	-4	-6	-19
Cc1nn(-c2ccc(F)cc2)c(Cl)c1/C=C/C(=O)OCC(=O)Nc1c(F)c(F)c(F)c(F)c1F	.	.	.	-12	.	.
CCCCCCCC(=O)Nc1ccc(S(=O)(=O)Nc2nccs2)cc1	.	.	.	-6	.	.

From PubChem BioAssay
